Results filed as inconclusive are left out. The source made the active and inactive calls. Calls come from the whole dose curve; as a rule, active = well fitted activation curve with a large enough effect in the repeat runs; inconclusive = weak or mixed curves; inactive = no such curve, though single readings can be large or run the other way. Positions of bridges follow the written chain, without caps; N, C: chain ends. Non-standard residues stand in square brackets, D forms with d. Residues, ends and D or L forms follow the SMILES beside them. *: point of attachment. X1 = CC[C@@H](C)[C@@H](N)C1=N[C@H](C(=O)*)CS1; d(aIle) = CC[C@H](C)[C@@H](N)C(=O)O; dOrn = NCCC[C@@H](N)C(=O)O
target: Nuclear receptor subfamily 1 group I member 2 (Rattus norvegicus) (UniProt Q9R1A7); test: Rat pregnane X receptor (rPXR) activation by small molecules, qHTS assay (AID 1346983); settings: rPXR luciferase reporter cells, One-Glo luminescence, 24 h; max activation: stronger effect = higher value; note: nearly all actives have a fitted effect of over 20% in size
In short: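 Cell-based rPXR luciferase reporter assay, 2,000 cells per well, rested 5hr at 37 C before compound addition in DMSO, then 24 hr at 37 C. One-Glo reagent was added and luminescence read after 30 min at room temperature.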
% is set by controls: 0 for no effect and ±100 for the full control effect.

Sequence of Nuclear receptor subfamily 1 group I member 2 (Rattus norvegicus) (Q9R1A7 whole entry, looked up): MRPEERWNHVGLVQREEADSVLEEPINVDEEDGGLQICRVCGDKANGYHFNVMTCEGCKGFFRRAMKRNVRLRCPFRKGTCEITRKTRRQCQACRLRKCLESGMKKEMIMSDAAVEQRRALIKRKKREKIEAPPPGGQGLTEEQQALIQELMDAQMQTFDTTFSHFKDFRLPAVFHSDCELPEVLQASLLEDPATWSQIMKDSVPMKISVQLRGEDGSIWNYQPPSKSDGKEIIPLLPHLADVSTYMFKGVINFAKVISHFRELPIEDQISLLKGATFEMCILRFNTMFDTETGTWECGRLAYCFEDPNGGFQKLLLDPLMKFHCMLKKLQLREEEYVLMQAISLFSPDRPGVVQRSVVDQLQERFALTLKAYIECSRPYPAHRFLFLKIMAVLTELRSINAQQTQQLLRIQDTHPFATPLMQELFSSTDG

| Compound | max activation |
| --- | --- |
| O=C(O)/C=C/C(=O)Nc1ccc(S(=O)(=O)Nc2nccs2)cc1 | -4.08% (inactive) |
| O=C(CCCN1CCN2CCCC2C1)c1ccc(F)cc1 (stereo not drawn) | 1.23% (inactive) |
| CC[C@@H](C)[C@@H](N)C1=N[C@H](C(=O)N[C@@H](CC(C)C)C(=O)N[C@@H](CCC(=O)O)C(=O)N[C@@H](C(=O)N[C@@H]2CCCCNC(=O)[C@@H](CC(N)=O)NC(=O)[C@@H](CC(=O)O)NC(=O)[C@@H](Cc3cnc[nH]3)NC(=O)[C@@H](Cc3ccccc3)NC(=O)[C@@H]([C@H](C)CC)NC(=O)[C@@H](CCCN)NC2=O)[C@@H](C)CC)CS1 (X1-LE[d(aIle)][dK][dOrn][dI][dF][dH][dD][dN]; lactam 4-C) | -0.877% (inactive) |
| C=CC[N+]1([C@H]2C[C@H]3[C@@H]4CC[C@H]5C[C@H](O)[C@@H](N6CCOCC6)C[C@]5(C)[C@H]4CC[C@]3(C)[C@H]2OC(C)=O)CCCC1 | -2.81% (inactive) |
| O=C(O)/C=C/C(O)c1ccc(Cl)cc1 (stereo not drawn) | -1.46% (inactive) |
| C=CC[N@@+]12CC[C@@]34c5ccccc5N5/C=C6/[C@H]7C[C@H]8[C@@]9(CC[N@@+]8(CC=C)C/C7=C/CO)c7ccccc7N(/C=C(/[C@@H](C[C@@H]31)/C(=C\CO)C2)[C@H]54)[C@@H]69 | 3.06% (inactive) |
| CN1C(=O)C[C@@H](C(=O)N[C@@H](Cc2cnc[nH]2)C(=O)N2CCC[C@H]2C(N)=O)NC1=O | -0.675% (inactive) |
| C[C@@H]1C(=O)NC2=Nc3cccc(Cl)c3CN21 | 3.73% (inactive) |
| C[C@]12O[C@H](C[C@]1(O)CO)n1c3ccccc3c3c4c(c5c6ccccc6n2c5c31)CNC4=O | -24.6% (inactive) |
| Cc1cn([C@H]2C[C@H](O)[C@@H](CO)O2)c(=O)[nH]c1=O | -1.3% (inactive) |
| FC(F)(F)COCC(F)(F)F | -3.1% (inactive) |
| CC(C)(O/N=C(\C(=O)N[C@@H]1C(=O)N2C(C(=O)[O-])=C(C[n+]3ccccc3)CS[C@H]12)c1csc(N)n1)C(=O)O | 0.831% (inactive) |
| CO/N=C(\C(=O)N[C@@H]1C(=O)N2C(C(=O)[O-])=C(C[n+]3cccc4c3CCC4)CS[C@H]12)c1csc(N)n1 | -2.77% (inactive) |
| CC12CCC(C1)C(C)(C)C2=O (stereo not drawn) | -2.76% (inactive) |
| C=CC1=C(C(=O)O)N2C(=O)[C@@H](NC(=O)/C(=N\O)c3csc(N)n3)[C@H]2SC1 (stereo in doubt) | -3.55% (inactive) |
| Cc1cc(N)c2ccccc2[n+]1CCCCCCCCCC[n+]1c(C)cc(N)c2ccccc21 | -11.7% (inactive) |
| CC(=O)Nc1ccc(OC(C)=O)cc1 | -1.35% (inactive) |
| NC(N)=NCc1cccc(I)c1 | -16.9% (inactive) |
| CC(C)[C@H](NC(=O)[C@H](CC(=O)O)NC(=O)[C@H](CCCCN)NC(=O)[C@@H](N)CCCN=C(N)N)C(=O)N[C@@H](Cc1ccc(O)cc1)C(=O)O (H-RKDVY-OH) | -1.21% (inactive) |
| CC1CCCC(C)N1NC(=O)c1ccc(Cl)c(S(N)(=O)=O)c1 (stereo not drawn) | -4.09% (inactive) |
| O=C[C@H](O)[C@@H](O)[C@@H](O)[C@H](O)CO | -2.08% (inactive) |
| CN[C@@H]1[C@@H](O[C@H]2O[C@H](CO)[C@@H](N)[C@H](O)[C@H]2O)O[C@H]2C[C@@H](N)[C@@H](O[C@H]3[C@H](O)[C@@H](O)[C@H](N)C[C@@H]3N)O[C@@H]2[C@@H]1O | -0.875% (inactive) |
| CC[C@H]1OC(=O)C[C@@H](O)[C@H](C)[C@@H](O[C@@H]2O[C@H](C)[C@@H](O[C@H]3C[C@@](C)(O)[C@@H](O)[C@H](C)O3)[C@H](N(C)C)[C@H]2O)[C@@H](CC=O)C[C@@H](C)C(=O)/C=C/C(C)=C/[C@@H]1CO[C@@H]1O[C@H](C)[C@@H](O)[C@@H](OC)[C@H]1OC | 0.133% (inactive) |
| C[C@@H]1O[C@@H](OC[C@H]2O[C@@H](Oc3c(-c4ccc(OCCO)c(OCCO)c4)oc4cc(OCCO)cc(O)c4c3=O)[C@H](O)[C@@H](O)[C@@H]2O)[C@H](O)[C@H](O)[C@H]1O | -1.87% (inactive) |
| Cc1cc(C(=O)NCCc2ccc(S(=O)(=O)NC(=O)NN3CCCCCC3)cc2)no1 | -0.977% (inactive) |
| NCC1CCC(C(=O)O)CC1 (stereo not drawn) | -1.27% (inactive) |
| OCCCNc1ccccc1 | -0.22% (inactive) |
| O=C(O)CCCC/C=C(\c1ccccc1)c1cccnc1 | -2.2% (inactive) |
